Data taken from article PMC5540273 (PLoS ONE, 2017).

Tests used:
Conditions in all cases: concentration: 1 μM, replicates: in singlicate; n = 1
[1] = tested on: AXL
[2] = tested on: T1, BIKE
T1 construct: gene BMP2K

[3] = tested on: BLK
[4] = tested on: BMPR1A
[5] = tested on: BMPR1B
[6] = tested on: BMPR2
[7] = tested on: BMX
[8] = tested on: BRAF
[9] = tested on: T2, BRK
T2 construct: gene PTK6

[10] = tested on: BRSK1
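Note: KINOMEscan kinase panel screen.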

Compound	%Inh [1]	%Inh [2]	%Inh [3]	%Inh [4]	%Inh [5]	%Inh [6]	%Inh [7]	%Inh [8]	%Inh [9]	%Inh [10]
COc1cc(OC)cc(-c2cc3cnc(N)nc3nc2NC(=O)NC(C)(C)C)c1	0%	0%	8%	54%	0%	0%	0%	10%	0%	0%
Cc1nnc(-c2ccc3ncn(-c4ccc(S(C)=O)cc4)c3c2)o1 (centres unmarked)	4%	0%	0%	19%	0%	0%	12%	0%	19%	0%
O=C(Nc1n[nH]c2nc(-c3ccccc3)c(Cl)cc12)C1CC1 [SB-734909]	0%	21%	0%	9%	27%	0%	1%	62%	0%	70%
COc1ccc(-c2coc3ccc(-c4nnc(SCc5cccc(C#N)c5)o4)cc23)cc1	21%	0%	0%	14%	17%	18%	28%	0%	10%	0%
CC(C)(C)c1ccc(C(=O)Nc2cn3cc(-c4ccccc4)ccc3n2)cc1	0%	0%	0%	8%	0%	0%	13%	0%	0%	0%
O=C1NC(=O)C(c2ccccc2)=C1Nc1cccc(O)c1 [SB-390534]	27%	4%	6%	2%	0%	10%	15%	0%	0%	2%
Cc1nnc(-c2ccc(C)c(-c3ccc(C(=O)O)cc3)c2)o1 [GW608005]	0%	0%	31%	0%	0%	0%	0%	0%	0%	2%
CCC(=O)c1c(-c2ccccc2)c2cc(Cl)ccc2c(=O)n1Cc1cc(S(C)(=O)=O)n(CCC(C)(C)O)n1	10%	21%	12%	0%	6%	9%	33%	1%	7%	11%
Cn1c(=O)c(F)c(Nc2ccc(I)cc2F)c2c(=O)n(OC[C@H](O)CO)cnc21	10%	30%	9%	0%	0%	0%	0%	0%	2%	0%
COc1cc2ncn(-c3cc(OCc4ccncc4)c(C(N)=O)s3)c2cc1OC [GSK336313]	0%	14%	0%	0%	0%	0%	2%	0%	0%	0%
CCn1c(-c2nonc2N)nc2ccccc21 [SB-693162/GW549034]	25%	6%	21%	0%	34%	40%	0%	15%	0%	46%
COc1cc2ncn(-c3cc(OCc4ccc(S(C)(=O)=O)cc4)c(C(N)=O)s3)c2cc1OC [GW869979]	31%	0%	46%	11%	30%	8%	6%	6%	0%	4%
Cc1cc(Nc2nc(-c3cccc(C)n3)nc3ccccc23)ccn1 [GW872411]	0%	0%	0%	3%	0%	0%	0%	0%	0%	0%
COc1cc(Nc2nccc(N3CCC(NC(=O)C(C)c4ccc(Cl)cc4)C3)n2)cc(OC)c1OC (centres unmarked) [GSK1379757]	13%	40%	28%	0%	0%	4%	1%	0%	11%	0%
O=C(Nc1n[nH]c2cc(-c3ccccc3F)ccc12)C1CC1 [SB-733371]	16%	41%	0%	21%	24%	0%	0%	0%	0%	22%
COc1cc2ncn(-c3cc(OCCCc4ccccc4)c(C(N)=O)s3)c2cc1OC [GSK205189]	13%	36%	12%	0%	0%	0%	11%	0%	1%	1%
Cc1nc(N(C)[C@H]2CN(C(=O)CC#N)CC[C@H]2C)c2cc[nH]c2n1	9%	0%	18%	0%	10%	8%	0%	0%	0%	0%
COc1cc2nccc(Nc3ccc(OCc4ccc(NC(C)=O)cc4)cc3)c2cc1OC.Cl [GW440135]	13%	0%	26%	24%	0%	8%	26%	6%	36%	0%

Compound	%Inh [1]	%Inh [2]	%Inh [3]	%Inh [4]	%Inh [5]	%Inh [6]	%Inh [7]	%Inh [8]	%Inh [9]	%Inh [10]
Cc1ccc(Oc2ccc(Nc3ncnc4cc[nH]c34)cc2C)cn1	25%	4%	0%	34%	1%	13%	20%	0%	0%	10%
Cl.c1ccc(Cn2cnc3cc(Nc4ncnc5ccccc45)ccc32)cc1 [GW272142]	0%	34%	0%	0%	0%	0%	6%	0%	11%	4%
COc1ccc(-c2cc3c(C)nc(N)nc3n([C@H]3CC[C@H](O)CC3)c2=O)cn1	0%	0%	0%	40%	0%	0%	0%	0%	0%	0%
CCC(=O)c1c(-c2ccccc2)c2cc(Cl)ccc2c(=O)n1Cc1cc(S(C)(=O)=O)n(CC(N)=O)n1	2%	0%	5%	0%	0%	0%	16%	0%	0%	0%
Cl.NS(=O)(=O)c1cccc(Nc2cc(-c3ccc(F)cc3)n[nH]2)c1 [GW824645]	0%	0%	23%	7%	0%	45%	0%	33%	0%	0%
CCS(=O)(=O)c1ccc(OC)c(Nc2ncc(-c3ccc(F)cc3)o2)c1.Cl [GW591947]	0%	22%	41%	14%	0%	0%	0%	0%	0%	0%
COc1cc(Nc2nccc(N3CCC(NC(=O)C4COc5ccccc5O4)C3)n2)cc(OC)c1OC (centres unmarked) [GSK1379761]	17%	57%	16%	0%	0%	26%	16%	0%	2%	9%
O=C(NCCNc1ccnc(Nc2ccc(F)cc2)n1)Nc1ccc2c(c1)OCO2 [GSK1379882]	0%	17%	7%	0%	10%	0%	7%	0%	0%	11%
CCc1ccc(-c2ccc3c(c2)-c2nn(C)cc2S(=O)(=O)N3C)cc1	8%	0%	0%	0%	0%	0%	0%	32%	0%	0%
COC(=O)c1c(-c2ccccc2)c2cc(C)ccc2c(=O)n1Cc1ccccc1	0%	0%	0%	0%	0%	0%	19%	79%	0%	0%
COc1cccc(C2=C(N(C)c3ccccc3)C(=O)NC2=O)c1 [SB-334865]	0%	0%	0%	0%	0%	0%	0%	0%	15%	0%
CCc1nc(-c2cccc(C)c2)c(-c2ccncc2)s1	0%	3%	0%	0%	0%	0%	0%	50%	7%	0%
Fc1cccc(CSc2nnc(-c3ccc4c(c3)CCO4)o2)c1	0%	0%	0%	1%	5%	0%	0%	7%	2%	0%
Cc1cccc(-c2cc(-c3c[nH]nc3-c3ccccn3)ccn2)c1 [GW679395]	0%	0%	32%	0%	2%	1%	0%	8%	4%	0%
Nc1nc(-c2ccccc2F)c(-c2ccnc3ccccc23)s1 [GW560459]	0%	17%	39%	0%	13%	2%	0%	7%	0%	0%
Cc1ccccc1COc1cc(-n2cnc3cc(Cl)ccc32)sc1C(N)=O [GW813349]	2%	20%	18%	0%	12%	26%	1%	6%	0%	0%
O=C(NCc1cccs1)c1cc(C(=O)c2c(Cl)cccc2Cl)c[nH]1 [GW823670]	0%	19%	28%	7%	0%	15%	0%	0%	0%	0%
